Test results reported in PubChem BioAssay AID1405 (National Center for Advancing Translational Sciences (NCATS), 2008).
Results filed as inconclusive are left out. Activity calls are given as the source filed them. Calls follow the shape of the full dose curve.

Assay: Confirmation and Secondary Assays for Modulators of Hemoglobin Beta Chain Splicing at IVS2 654 and 705 loci
Conditions: HeLa beta-globin IVS2-654 splicing GFP reporter, 48 h
Description: NIH Chemical Genomics Center [NCGC]
NIH Molecular Libraries Screening Centers Network [MLSCN]
PI Name: Dr. Ryszard Kole
Modulation of Alternative Splicing as Therapy
Abnormal splicing is associated with a number of diseases, including cancer and genetic diseases such as cystic fibrosis, muscular dystrophy and beta-thalassemia. Alteration of disease associated splicing patterns provides a promising target for treatment. […] Mutations in the second intron of the b-globin gene at positions 654 or 705 are clinically relevant and cause mis-splicing which results in an out of frame gene product.
EGFP-654 HeLa Cells as screen system.
(§1) HeLa cell lines were stably transfected with a construct in which the EGFP (enhanced green fluorescent protein) cDNA was interrupted by the second intron of the beta-globin gene (IVS2-654). The ISV2 intron contains mutations which cause mis-splicing of EGFP and premature termination of EGFP which results in a nonfluorescent protein product. […] Expression of the transgene was driven by the CMV promoter. We concluded that a low molecular weight compound, which restored correct splicing of intron 2 would also generate functional EGFP protein, resulting in a fluorescent signal. Thus, the HeLa cells that express the EGFP-654 construct can be used for high throughput screening of a chemical library.
EGFP-705 HeLa Cells as screen system.
as §1, with “(IVS2-705).” for “(IVS2-654).”, “EGFP-705” for “EGFP-654”, “validation of splice site specificity of compounds identified in primary” for “high throughput”, “the ISV2 654 construct.” for “a chemical library.”
NCGC Assay Protocol Summary:
Confirmatory Screening. Freshly thawed HeLa EGFP-654 or EGFP-705 cells were seeded in 5 ul of optimem media (Invitrogen) containing 2 % fetal calf serum (Hyclone) and 1x penicillin/streptomycin (Invitrogen) at a concentration of 500 cells per well in 1536-well plates. Cells were incubated overnight at 37C in 5% CO2. The next day, cells were treated with DMSO, 500 nM antisense ISV2 654 (or 705) PNA control oligo, or library compound and allowed to grow at 37C in 5% CO2 for 2 days. The PNA oligo blocked the mutation site in the intron and allowed proper (wild type) splicing to occur, resulting in full length EGFP expression and also allowed for optimization of the assay parameters. Plates were read in the Acumen Explorer (TTP Labtech) using 488 nm laser excitation and 500-520 nm emission PMT filter in a 1 x 8 uM capture mode, and were read immediately after compound pinning (beta-globin-654-gfp-0hr), at 24 hours (beta-globin-654-gfp-24hr and beta-globin-705-gfp-24hr), and at 48 hours (beta-globin-654-gfp-48hr and beta-globin-705-gfp-48hr). Fluorescnet objects ranging in size from 5 to 250 uM were measured and the total peak GFP intensity for each well was used for data analysis. Cell death was measured by quantitating protease release by sick and dying cells using Promega's luminescent Cytotox-Glo reagent. Cells were treated with 2ul of Cytotox- Glo reagent incubated at room temperature for 5 minutes and read in the Viewlux plate reader with a 30 second integration time (beta-globin-654-protease-48hr and beta-globin-705-protease-48hr).
Keywords: Thalassemia, beta-thalassemia, beta-globin, EGFP, ISV2 654, ISV2 705, SSO, PNA, antisense, splicing, MLSMR, MLSCN, NIH Roadmap, qHTS, NCGC

Potency, active:
S=C1NC=NC2N=CNC12 (stereo not drawn) 1.58 µM
O=c1[nH]c(=O)n([C@@H]2O[C@H](CO)[C@@H](O)[C@H]2O)cc1F 3.98 µM
Nc1nc(=S)c2[nH]cnc2[nH]1 1.12 µM
Nc1nc2n[nH]nc2c(=O)[nH]1 2.51 µM
Cn1cnc([N+](=O)[O-])c1Sc1ncnc2nc[nH]c12 2 µM
CCn1c(C)nc([N+](=O)[O-])c1Sc1ncnc2nc[nH]c12 2 µM
OCC1OC(n2cnc3c(=S)nc[nH]c32)C(O)C1O (stereo not drawn) 1.78 µM
Nc1nc(=S)c2ncn([C@H]3O[C@@H](CO)[C@@H](O)[C@@H]3O)c2[nH]1 1.26 µM
